Screening data (PubChem)
Rows were chosen to be rich in hits. Some 5.5% of all compounds tested hit in one or more screens of this group.
ELG1 DNA repair – inhibitors of ELG1-dependent DNA repair in HEK293T cells | HEK293T ELG1-luciferase reporter, luminescence, 16 h; DNA damage induced by 5-fluorouridine | Potency, µM (series often up to 46.1 µM), inactives show at the highest dose activity change, negative = inhibition, actives largely listed as inhibitors | hit rate 2.3% among 330,000 | AID 504467; note: potency is the fitted concentration of half-maximal effect; nearly all actives have a fitted effect of over 55% in size
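Luminescence from the luciferase reporter, measured 30 min after ONE-Glo reagent at room temperature, was the read-out. Beforehand, 2,000 cells per well were exposed for 16 hr at 37 °C to 5-fluorouridine together with compound or vehicle.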
Sfp inh – Sfp phosphopantetheinyl transferase inhibition. AID 1490. Biochemical Sfp PPTase activity, qHTS. Potency, µM, inactives show largest response in the series, negative = inhibition, usual class: inhibitors. Q9F4F7. hit rate 3.5% among 310,000;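 note: the enzyme is Sfp with the accession as filed and its product quenches rhodamine fluorescence; potency is the fitted concentration of half-maximal effect; 0% = enzyme reaction without inhibitor and -100% = no enzyme wells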
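Fluorescence-quenching assay: 15 nM Sfp-PPTase preincubated 15 min at room temperature with compound, then 5 uM rhodamine-CoA and 12.5 uM BHQ-2-labelled YbbR peptide added. Fluorescence (ex 525/em 598 nm) read at start and after 30 min; difference gives rate.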
Coupling enz – coupling enzyme interference in Giardia aldolase counter-screen | coupling enzyme system counterscreen, AmpLite Red fluorescence | activity change, negative = inhibition, % at 58.2 µM, hits read low | hit rate 0.67% among 290,000 | AID 2472; in the data active = activity change below about -30%
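Coupling enzymes only (glyceraldehyde-3-phosphate) + compound, at 57.5 uM final, 10 min RT; add substrate/coupling/AmpLite Red mix, 20 min RT; fluorescence ex 525/em 598 nm. Actives flag coupling-system interference.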
Giardia kill – kills Giardia lamblia; Giardia lamblia trophozoite viability; activity change, % at 7.66 µM, hits read low; hit rate 0.15% among 340,000; AID 540267; in the data active = activity change below about -80%; inconclusive = between about -30% and that limit;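 note: parasites exposed to compound for two days anaerobically before the ATP read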
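Each well holds 100 Giardia trophozoites and compound. After two days (48 hrs) at 37 deg C in anaerobic conditions, ATP is quantified by luminescence.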
Starred values were filed as active, the others as inactive; ? = inconclusive; . = no result shown. Unless noted, calls come from the whole dose curve; as a rule, active = well fitted curve in the direction sought with a large enough effect; inconclusive = small, poorly fitted or top-dose-only effect, or another doubt; inactive = no such curve, though single readings can be large; an effect the other way counts as inactive or inconclusive. Unless noted, % is set by controls: 0 for no effect and ±100 for the full control effect.

SMILES	ELG1 DNA repair	Sfp inh	Coupling enz	Giardia kill
O=C(CCCn1c(=S)[nH]c2cc3c(cc2c1=O)OCO3)N1CCN(c2ccccn2)CC1	15µM*	7%	-2	4
Cc1ccc(COc2ccccc2-c2cc(C(=O)N/N=C/c3cccnc3)[nH]n2)cc1	23µM*	-3%	0	-2
O=C(O)C1=CC(O)[C@@H](O)C(O)C1 (some centres not stated)	.	-21%	-4	.
Cc1cccc(N2CCN(C(=O)CCS(=O)(=O)c3ccc4c(c3)NC(=O)CO4)CC2)c1C	-15%	3%	-5	4
COc1cc(C(C[N+](=O)[O-])c2c(N)n(C)c(=O)n(C)c2=O)ccc1O (configuration not stated)	-4%	-2%	-4	4
CC(C)(C)C1=CC(=O)C(=O)C(C(C)(C)C)=C1	?	1.1µM*	-48*	-9
Cc1ccc(-c2csc(NC(=O)CSc3nc4ccccc4c(=O)n3CCCN(C)C)n2)cc1	?	56µM*	-2	-3
CC(=O)N1CCN(c2ccc(NCc3ccc(F)cc3)cc2)CC1	?	40µM*	-12	3
S=C(NCC1CCCO1)N1CCN(c2nc(-c3ccc(Cl)cc3)cs2)CC1 (configuration not stated)	12µM*	10%	-1	-7
Cc1cccc(N2CCN(C(=O)C3CCN(S(=O)(=O)c4cccc5nsnc45)CC3)CC2C)c1 (configuration not stated)	?	-7%	-1	-9
C/C(=N\NC(=O)c1c(Cl)c(C)nn1C)c1cccc(NC(=O)COc2ccc(Cl)cc2)c1	16µM*	4%	-3	2
CC(C)c1ccc(S(=O)(=O)N2CCN(CC(=O)c3ccc(O)c(O)c3)CC2)cc1	0%	22µM*	0	.
COCC(C)N=C1NN=C(c2cccs2)C(CC(=O)O)S1 (configuration not stated)	4%	35µM*	5	17
CC(C)c1ccc(C2C(C#N)=C(N)N3C(=C2C#N)Sc2ccccc23)cc1 (configuration not stated)	?	-18%	.	.
O=C(CSc1nnc(-c2ccc(C(F)(F)F)cn2)o1)Nc1ccccc1Cl	0%	71µM*	-3	2
Cc1n[nH]c(C)c1CCc1nc2c3ccccc3nc(SCC(N)=O)n2n1	23µM*	12%	2	0
COC(=O)c1ccc2c(=O)n(Cc3ccc(C(=O)NCCCN4CCC(C)CC4)cc3)c(=S)[nH]c2c1	6%	-7%	0	56
N#CC1=C(N)NC(=S)C(C(N)=O)C1c1ccc(Cl)cc1Cl (configuration not stated)	-3%	8.9µM*	2	5
O=C(CCN1C(=O)c2ccccc2S1(=O)=O)Nc1ccc(F)c(F)c1F	-9%	.	.	-14
CCN(CC)CCn1c2ccccc2c2nc3ccccc3nc21	?	2%	1	-7
Cc1ccc(S(=O)(=O)N(C)CCCN(C)c2nc(-c3cccs3)nc3ccccc23)cc1	.	.	.	-25
Cc1cc(C(c2ccc(C)o2)c2ccc(C)o2)c(O)c([N+](=O)[O-])c1	7%	50µM*	-1	5
COCCn1c(SCC(=O)Nc2nnc(C)s2)nnc1-c1c[nH]c2ccccc12	-5%	15%	0	12
O=C(C=C1SCCS1)/C=C/c1ccco1	?	45µM*	0	-22
CCOc1ccccc1-c1cc(C(=O)N/N=C/c2cccnc2)c2ccccc2n1	.	.	.	27
SMILES	ELG1 DNA repair	Sfp inh	Coupling enz	Giardia kill
Cc1cc(C)nc(NS(=O)(=O)c2ccc(Br)s2)c1	-1%	?	-36*	11
COc1ccc(C2C=C3CNS(=O)(=O)C3CC2OC(=O)c2ccc(Cl)cc2)cc1 (configuration not stated)	.	12%	1	33
COc1ccc(N2CC(C(=O)Nc3nnc(SCC(=O)NCc4ccco4)s3)CC2=O)cc1 (configuration not stated)	1%	50µM*	.	2
NCCC[C@@H](CC(=O)N[C@@H]1CCNC[C@H]1C(=O)N[C@H](CC(=O)N[C@@H](CCC(=O)O)CC(=O)O)Cc1c[nH]c2ccccc12)NC(=O)C[C@H](Cc1ccccc1)NC(=O)[C@@H]1CNCC[C@H]1N	.	-18%	-4	.
N#C/C(=C\c1ccc(OCc2ccccc2)cc1)C(N)=O	?	-19%	0	3
N#C/C(=C/C1=C(N2CCOCC2)C(=C/c2ccc(Cl)cc2Cl)/CC1)C(=O)Nc1ccccc1F	.	.	.	8
Cc1ccc(CCc2nnc(SCC(=O)Nc3ccccc3Cl)n2-c2ccccc2)o1	?	-22%	3	19
COC(=O)CNc1c(-c2ccccn2)nc2ccc(Br)cn12	?	28µM*	-17	1
O=C(c1cccc(Cl)c1)C1CCCN(C(=O)c2ccoc2)C1 (configuration not stated)	2%	15%	4	-9
C/C(=N\NC(=O)C1(C)CC1(Br)Br)c1ccc(NC(=O)C2CCC2)cc1 (configuration not stated)	6.5µM*	16%	-1	-9
CCN(CC(=O)Nc1ccc(NC(C)=O)cc1)C(=O)c1ccc(=O)[nH]c1	13%	9%	.	14
COC(=O)c1ccc(-c2ccc(/C=N/NC(=O)Cc3nnc(N)s3)o2)cc1	0%	56µM*	-4	4
COc1cc(/C=N/NC(=S)NCCN2CCOCC2)cc(OC)c1OC	-5%	?	2	-12
NC(=S)N/N=C1\CC(c2ccc3c(c2)OCCO3)Oc2ccc(F)cc21 (configuration not stated)	-15%	8%	-3	0
O=C1N[C@@H](Cc2c[nH]c3ccccc23)COC(=O)[C@@H](Cc2ccc(F)cc2)C/C=C\C[C@H]1CC(=O)N(CCO)Cc1ccccc1	18µM*	.	.	-16
CC(=C/c1ccccc1)/C=N/NC(=O)c1ccc2nc[nH]c2c1	?	4%	0	-18
CCN(CC(=O)Nc1cccc(C(C)=O)c1)S(=O)(=O)c1ccc(OC)cc1	0%	15%	1	-1
Cn1nc(C(=O)NCc2cccc(F)c2)cc1C(=O)NCc1cccc(F)c1	12µM*	.	.	-16
CCOC(=O)c1cc(C(=O)OCC)c(=O)[nH]c1C	2%	?	-2	7
O=C(c1ccccc1)N1N=C(c2ccccc2)CC1c1ccccc1O (configuration not stated)	-16%	10µM*	-8	4
Cn1nc(-c2ccc(Cl)cc2)c2cc(C(=O)N3CCN(C(=O)c4ccco4)CC3)sc21	8.2µM*	?	0	4
